Among the data in PubChem BioAssay (EPA / NIEHS) are AC50 and outcome values, retold here.

Read-out in experiment [1]: C-C motif chemokine 2 (Homo sapiens) (UniProt P13500)
The experiment in a line: BSK_KF3CT_MCP1: BioMAP Diversity Plus: KF3CT Assay for Monocyte Chemoattractant Protein 1 (MCP1/CCL2) Biomarker Activity (AID 2283073). As to conditions: primary human keratinocytes with fibroblasts; actives raise or lower the signal. In short, it runs like this:
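Biomarker MCP-1 is measured by ELISA in primary human keratinocytes co-cultured with foreskin fibroblasts, 24 h after chemical treatment; DMSO serves as the negative control and activity baseline.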

Read-out in experiment [2]: Matrix Metallopeptidase 9 (MMP9), MMP9 (gene 4318)
The experiment in a line: BSK_KF3CT_MMP9: BioMAP Diversity Plus: KF3CT Assay for Matrix Metallopeptidase 9 (MMP9) Biomarker Activity (AID 2283074).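 For AC50: MMP9 protein level quantified by ELISA in the co-culture.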 The conditions noted are these: primary human keratinocytes with fibroblasts; actives raise or lower the signal. In short, it runs like this:
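ELISA read-out of MMP-9 at 24 h post-dosing in a co-culture of human skin keratinocytes and foreskin fibroblasts. Gain or loss of signal was fitted in both directions against DMSO.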

Read-out in experiment [3]: urokinase plasminogen activator (uPA), PLAU (gene 5328)
Briefly: BSK_KF3CT_uPA: BioMAP Diversity Plus: KF3CT Assay for urokinase plasminogen activator (uPA) Biomarker Activity (AID 2283075). The conditions noted are these: primary human keratinocytes with fibroblasts; actives raise or lower the signal. In short, it runs like this: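 Skin co-culture (keratinocytes + foreskin fibroblasts), human primary; 24 h post-dose; uPA by ELISA; gain/loss fit vs DMSO baseline.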

Read-out in experiment [4]: CD40, CD40 (gene 958)
The experiment in a line: BSK_LPS_CD40: BioMAP Diversity Plus: LPS Assay for CD40 Biomarker Activity (AID 2283076). As to conditions: primary human HUVEC with PBMC; actives raise or lower the signal. In short, it runs like this:
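Using a multiplexed primary human co-culture (umbilical vein endothelium plus PBMC), CD40 was read by ELISA 24 h after dosing, with cytotoxicity tracked by sulforhodamine B staining of parallel cultures and activity fitted bidirectionally versus DMSO.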

Read-out in experiment [5]: E-selectin (Homo sapiens) (UniProt P16581)
Briefly: BSK_LPS_Eselectin: BioMAP Diversity Plus: LPS Assay for Eselectin Biomarker Activity (AID 2283077). The conditions noted are these: primary human HUVEC with PBMC; actives raise or lower the signal. In short, it runs like this:
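Dose chemical onto LPS-driven HUVEC/PBMC co-culture; after 24 h, run ELISA for E-selectin; fit up- and down-going responses relative to DMSO control.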

Read-out in experiment [6]: Interleukin-8 (IL8), CXCL8 (gene 3576)
The experiment in a line: BSK_LPS_IL8: BioMAP Diversity Plus: LPS Assay for Interleukin-8 (IL8) Biomarker Activity (AID 2283078). The conditions noted are these: primary human HUVEC with PBMC; actives raise or lower the signal. The method in brief:
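In this LPS system, chemical-treated human umbilical vein endothelium/PBMC co-cultures were harvested at 24 h for IL-8 ELISA.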

Read-out in experiment [7]: Interleukin-1 alpha (IL1a), IL1A (gene 3552)
Briefly: BSK_LPS_IL1a: BioMAP Diversity Plus: LPS Assay for Interleukin-1 alpha (IL1a) Biomarker Activity (AID 2283080). The conditions noted are these: primary human HUVEC with PBMC; actives raise or lower the signal. The method in brief:
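Primary human HUVEC and PBMC co-culture stimulated with LPS is dosed and harvested at 24 h. Both increases and decreases in ELISA-measured IL-1a are scored relative to DMSO.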

Read-out in experiment [8]: Monocyte Chemoattractant Protein-1 (MCP1), CCL2 (gene 6347)
The experiment in a line: BSK_LPS_MCP1: BioMAP Diversity Plus: LPS Assay for Monocyte Chemoattractant Protein-1 (MCP1) Biomarker Activity (AID 2283081).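 For AC50: secreted MCP-1 protein quantified by ELISA in culture supernatant.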 The conditions noted are these: primary human HUVEC with PBMC; actives raise or lower the signal. In short, it runs like this:
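Values derive from bidirectional fitting against DMSO of ELISA-measured MCP-1 in a human primary endothelial and mononuclear cell co-culture, 24 h after chemical addition under LPS activation.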

Experiment [9] in a line: BSK_LPS_PGE2: BioMAP Diversity Plus: LPS Assay for Prostaglandin E2 (PGE2) Biomarker Activity (AID 2283082). As to conditions: primary human HUVEC with PBMC; actives raise or lower the signal. In short, it runs like this: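 PGE2 release measured by ELISA in an LPS-activated co-culture of human umbilical vein endothelial cells and peripheral blood mononuclear cells, read at 24 h post-dosing. DMSO served as baseline for bidirectional curve fitting.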

Read-out in experiment [10]: Macrophage colony-stimulating factor (MCSF), CSF1 (gene 1435)
Briefly: BSK_LPS_MCSF: BioMAP Diversity Plus: LPS Assay for Macrophage colony-stimulating factor (MCSF) Biomarker Activity (AID 2283083). The conditions noted are these: primary human HUVEC with PBMC; actives raise or lower the signal. In short, it runs like this: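 Bidirectional fit versus DMSO of ELISA-measured M-CSF in co-cultured human umbilical vein endothelial cells and PBMC, sampled 24 h after dosing.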

Read-out in experiment [11]: Tissue Factor, F3 (gene 2152)
Briefly: BSK_LPS_TissueFactor: BioMAP Diversity Plus: LPS Assay for Tissue Factor Biomarker Activity (AID 2283084). As to conditions: primary human HUVEC with PBMC; actives raise or lower the signal. In short, it runs like this: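 Read-out: CD142 ELISA, 24 h. System: LPS-driven human endothelial/PBMC co-culture. Analysis: up- or down-signal fitted against DMSO.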

Read-out in experiment [12]: Vascular cell adhesion molecule 1 (VCAM1), VCAM1 (gene 7412)
The experiment in a line: BSK_LPS_VCAM1: BioMAP Diversity Plus: LPS Assay for Vascular cell adhesion molecule 1 (VCAM1) Biomarker Activity (AID 2283086). As to conditions: primary human HUVEC with PBMC; actives raise or lower the signal. In short, it runs like this:
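VCAM-1 quantified by ELISA in an LPS-activated co-culture of human endothelial cells and peripheral blood mononuclear cells, read 24 h post-treatment. Fitted in both directions versus DMSO; parallel SRB staining flags overt cytotoxicity.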

Read-out in a further experiment: CD38, CD38 (gene 952)
Briefly: BSK_SAg_CD38: BioMAP Diversity Plus: SAg Assay for CD38 Biomarker Activity (AID 2283087). The conditions noted are these: primary human HUVEC with PBMC; actives raise or lower the signal. The method in brief:
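CD38 quantified by ELISA (fluorescence) in a superantigen-activated endothelial cell–PBMC co-culture at 24 h post-dose. Activity fitted in both directions relative to DMSO; parallel SRB and Alamar Blue cytotoxicity read-outs.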

Read-out in experiment [13]: CD40, CD40 (gene 958)
The experiment in a line: BSK_SAg_CD40: BioMAP Diversity Plus: SAg Assay for CD40 Biomarker Activity (AID 2283088). As to conditions: primary human HUVEC with PBMC; actives raise or lower the signal. The method in brief:
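Endpoint derived by fitting increases or decreases versus DMSO controls. CD40 is detected by fluorescence ELISA in a human vascular co-culture of endothelium and PBMC at 24 h.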

Read-out in the next experiment: CD69, CD69 (gene 969)
The experiment in a line: BSK_SAg_CD69: BioMAP Diversity Plus: SAg Assay for CD69 Biomarker Activity (AID 2283089).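 For AC50: cell surface CD69 protein quantified by ELISA with fluorescence detection.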 The conditions noted are these: primary human HUVEC with PBMC; actives raise or lower the signal. In short, it runs like this: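 Primary human vascular co-culture (umbilical vein endothelium with peripheral blood mononuclear cells) exposed to test chemical for 24 h. CD69 levels quantified by fluorescence ELISA; DMSO served as negative control for bidirectional fitting.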

Read-out in experiment [14]: Monocyte Chemoattractant Protein-1 (MCP1), CCL2 (gene 6347)
The experiment in a line: BSK_SAg_MCP1: BioMAP Diversity Plus: SAg Assay for Monocyte Chemoattractant Protein-1 (MCP1) Biomarker Activity (AID 2283090). The conditions noted are these: primary human HUVEC with PBMC; actives raise or lower the signal. In short, it runs like this:
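Values derive from bidirectional fitting of ELISA-measured MCP1 against DMSO controls. Readings were taken 24 h after dosing human vascular endothelial cells co-cultured with peripheral blood mononuclear cells under superantigen stimulation.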

Read-out in experiment [15]: E-selectin (Homo sapiens) (UniProt P16581)
The experiment in a line: BSK_SAg_Eselectin: BioMAP Diversity Plus: SAg Assay for Eselectin Biomarker Activity (AID 2283091). The conditions noted are these: primary human HUVEC with PBMC; actives raise or lower the signal. The method in brief:
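Endpoint values derive from bidirectional fitting relative to DMSO, using ELISA-measured E-selectin in a human vascular co-culture (umbilical vein endothelium plus PBMC) sampled 24 h after dosing.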

Read-out in experiment [16]: Monokine induced gamma interferon (MIG), CXCL9 (gene 4283)
The experiment in a line: BSK_SAg_MIG: BioMAP Diversity Plus: SAg Assay for Monokine induced gamma interferon (MIG) Biomarker Activity (AID 2283092). The conditions noted are these: primary human HUVEC with PBMC; actives raise or lower the signal. The method in brief: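 Endothelial cells and PBMC were co-cultured, exposed to test chemicals, and sampled 24 h later. MIG was measured by ELISA, and responses were fitted in both directions relative to DMSO.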

Activity calls are given as the source filed them. Rule for the calls: active = hit-call score of the fitted dose curve at least 0.9, where 1 is the maximum; inactive = score below 0.9.

E-selectin (Homo sapiens), sequence (P16581 whole entry, looked up): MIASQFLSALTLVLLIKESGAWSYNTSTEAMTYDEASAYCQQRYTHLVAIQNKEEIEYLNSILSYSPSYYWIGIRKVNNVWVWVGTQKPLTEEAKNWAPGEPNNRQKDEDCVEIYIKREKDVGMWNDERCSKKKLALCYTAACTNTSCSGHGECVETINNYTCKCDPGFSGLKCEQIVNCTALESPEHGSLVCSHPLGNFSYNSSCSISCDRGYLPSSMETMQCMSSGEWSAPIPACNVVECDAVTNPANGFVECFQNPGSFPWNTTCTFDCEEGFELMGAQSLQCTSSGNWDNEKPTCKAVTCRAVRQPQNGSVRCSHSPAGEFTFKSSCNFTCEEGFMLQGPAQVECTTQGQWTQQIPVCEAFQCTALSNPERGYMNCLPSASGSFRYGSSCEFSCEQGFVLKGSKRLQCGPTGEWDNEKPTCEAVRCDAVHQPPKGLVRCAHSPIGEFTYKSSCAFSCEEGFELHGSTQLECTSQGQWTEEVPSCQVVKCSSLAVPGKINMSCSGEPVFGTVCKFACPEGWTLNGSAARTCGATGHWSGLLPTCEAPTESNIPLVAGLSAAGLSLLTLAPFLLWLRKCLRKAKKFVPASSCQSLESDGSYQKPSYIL

Take `CCCCCCCCCCCCCC[N+](C)(C)C`: the AC50 was 8.89 µM (active) in experiment [1]; 3.52 µM (active) in experiment [2]; 4.33 µM (active) in experiment [3]; 4.57 µM (active) in the experiment with CD40, CD40 (gene 958) [4]; 10 µM (active) in experiment [5]; 10.9 µM (active) in [6]. For the same compound, the AC50 in [7] is 1.76 µM (active); in experiment [8], 5.01 µM (active); in [10], 5.39 µM (active); in experiment [11], 5.28 µM (active); in [12] it was 5.64 µM (active); with CD38, CD38 (gene 952) it was 3.24 µM (active). Also, the AC50 in the experiment with CD40, CD40 (gene 958) [13] was 2.15 µM (active); with CD69, CD69 (gene 969) it was 2.53 µM (active); in experiment [14], 3.66 µM (active); in experiment [15], 3.2 µM (active); in [16] it was 7.11 µM (active). The outcome in experiment [9] was inactive.

Consider `c1ccc2c(c1)Cc1ccccc1-2`, for which the outcome in experiment [1] was “inactive”; in experiment [2], “inactive”; in [3] it was “inactive”; in the experiment with CD40, CD40 (gene 958) [4], “inactive”; in experiment [5], “inactive”; in experiment [6], “inactive”. For the same compound, the outcome in experiment [7], in experiment [8], in experiment [9], in experiment [10], in experiment [11] and in experiment [12] was inactive. In addition, the outcome with CD38, CD38 (gene 952) is “inactive”; with CD40, CD40 (gene 958) [13], “inactive”; in the experiment with CD69, CD69 (gene 969), “inactive”; in experiment [14] it was “inactive”; in experiment [15], “inactive”; in experiment [16], “inactive”.

As to `CCCCCCCC(=O)O`, the outcome in [1] is “inactive”; in [2], “inactive”; in experiment [3], “inactive”; in the experiment with CD40, CD40 (gene 958) [4], “inactive”; in experiment [5], “inactive”; in [6], “inactive”. Moreover, the result in experiment [7], in [8], in [9], in [10], in experiment [11] and in [12] was inactive. Moreover, the outcome in the experiment with CD38, CD38 (gene 952) was “inactive”; with CD40, CD40 (gene 958) [13], “inactive”; in the experiment with CD69, CD69 (gene 969) it was “inactive”; in experiment [14] it was “inactive”; in [15], “inactive”; in [16], “inactive”.

In the case of `COCC(C)O` (stereo not given), the outcome in [1] is “inactive”; in experiment [2], “inactive”; in experiment [3] it was “inactive”; in the experiment with CD40, CD40 (gene 958) [4] it was “inactive”; in experiment [5], “inactive”; in experiment [6] it was “inactive”. Also, the result in experiment [7], in [8], in experiment [9], in experiment [10], in [11] and in experiment [12] was inactive. Further, the outcome with CD38, CD38 (gene 952) is “inactive”; with CD40, CD40 (gene 958) [13] it was “inactive”; in the experiment with CD69, CD69 (gene 969), “inactive”; in experiment [14], “inactive”; in [15] it was “inactive”; in experiment [16] it was “inactive”.

Turning to `CCCCC(CC)COC(=O)CCCCC(=O)OCC(CC)CCCC` (stereo not given), the outcome in experiment [1] was “inactive”; in experiment [2], “inactive”; in experiment [3] it was “inactive”; with CD40, CD40 (gene 958) [4], “inactive”; in experiment [5] it was “inactive”; in experiment [6], “inactive”. Besides, the result in [7], in experiment [8], in [9], in [10], in experiment [11] and in experiment [12] was inactive. Also, the outcome with CD38, CD38 (gene 952) was “inactive”; with CD40, CD40 (gene 958) [13] it was “inactive”; with CD69, CD69 (gene 969) it was “inactive”; in experiment [14] it was “inactive”; in experiment [15], “inactive”; in experiment [16] it was “inactive”.

What is called AC50 is the midpoint of the concentration-response curve, whichever way the signal moves.
